Experimental data: PubChem BioAssay (NCATS)
Results filed as inconclusive are left out. Calls of active or inactive are those of the source. Unless noted, the call rests on the fitted dose curve; in most records, active means well fitted curve in the direction sought with a large enough effect; inconclusive means small, poorly fitted or top-dose-only effect, or another doubt; inactive means no such curve, though single readings can be large; an effect the other way counts as inactive or inconclusive.

Columns and labels:
[1] = qHTS for Activators of Parkin Expression: LOPAC Validation Assay (NLuc Reporter) (AID 720572;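 further: 0% = DMSO and 100% = positive control compound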)
How it was run: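 Parkin promoter-driven FLuc/NLuc neuronal reporter cells; 24 h plating, 7-pt dose response, 24 h at 37 C/5% CO2; FLuc then NanoLuc reagent, 10 min each, luminescence; DMSO/positive control normalized.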

[2] = qHTS for Activators of Parkin Expression: LOPAC Validation Assay (FLuc Reporter) (AID 720573;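 further: 0% = DMSO and 100% = positive control compounds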)
How it was run: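 Neuronal cell line stably carrying FLuc/NLuc coincidence reporter under Parkin promoter; cells plated 24 h, then compounds added in 7-point dose response for 24 h at 37 C. FLuc luminescence read; normalized to DMSO and positive control (100%).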

[3] = target: T1, Hexokinase-4 (Homo sapiens) + Glucokinase regulatory protein (Homo sapiens) (UniProt P35557+Q14397); assay: qHTS assay for inhibitors of recombinant human GCK-GKRP interaction: Diaphorase-coupled assay (AID 743205)
How it was run: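 GST-GCK (10 nM) with FLAG-GKRP (10 nM), 5 mM glucose and 0.4 mM ATP in pH 7.6 Hepes; compounds preincubated 20 min with substrate. G6PDH/diaphorase coupling converts resazurin to resorufin, read kinetically (ex 525/em 590 nm) for 30 min.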

[4] = target: T1, Hexokinase-4 (Homo sapiens) + Glucokinase regulatory protein (Homo sapiens); assay: qHTS assay for inhibitors of recombinant human GCK-GKRP interaction: ADP-Glo assay (AID 743206);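 further: plate controls were DMSO plus enzyme for no effect and no enzyme for full effect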
How it was run: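 GST-GCK and FLAG-GKRP (15 nM each in the dispensed mix, with 2 uM S6P) react with 0.4 mM ATP and 5 mM glucose (final) in Hepes pH 7.6 for 60 min at room temperature. ADP is measured by ADP-Glo luminescence.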

[5] = qHTS Assay for Identifying Gametocytocidal Compounds (AID 743244);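 further: on the % scale 0 is the no-effect control and ±100 the full control effect; actives lower the fluorescent signal which means gametocytes are killed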; conditions: P. falciparum 3D7 stage III-V gametocytes, alamarBlue, 72 h; max response: stronger effect = lower value
How it was run: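 Viability read-out was resazurin reduction (alamarBlue, 24 h) measured at Ex 525/Em 598 nm. Beforehand, late-stage (III-V) 3D7 P. falciparum gametocytes at 20,000 cells/well were incubated with compound 72 h at 37C under 5% CO2.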

[6] = Natriuretic polypeptide receptor (hNpr1) antagonism - Pilot counterscreen GloSensor control cell line (AID 1347045; calls by dose curve; further: on the % scale 0 is the no-effect control and ±100 the full control effect)
How it was run: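 HEK293 cells carrying the GloSensor cGMP sensor (GIP/pGS-40F) were loaded with 2% GloSensor reagent for 2 h, exposed to compounds for 30 min, and then stimulated with 50 uM sodium nitroprusside for 20 min at room temperature.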

[7] = target: Atrial natriuretic peptide receptor 1 (Homo sapiens) (UniProt P16066); assay: Natriuretic polypeptide receptor (hNpr1) antagonism - Pilot screen (AID 1347049; calls by dose curve;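 further: agonist-evoked cGMP luminescence read 20 min after hNppA addition; on the % scale 0 is the no-effect control and ±100 the full control effect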)
How it was run: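 Readout is cGMP-driven firefly luciferase luminescence in HEK293 cells carrying hNpr1 and a PDE5-domain GloSensor, read before and 20 min after 0.1 nM hNppA stimulation. Cells had 2% substrate reagent for 2 h and test compound for 30 min.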

[8] = target: Atrial natriuretic peptide receptor 2 (Homo sapiens) (UniProt P20594); assay: Natriuretic polypeptide receptor (hNpr2) antagonism - Pilot subtype selectivity assay (AID 1347050; calls by dose curve; further: on the % scale 0 is the no-effect control and ±100 the full control effect)
How it was run: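 Pilot selectivity screen against hNpr2: HEK293 cGMP-sensor cells are treated with LOPAC1280 compounds, then with hNppC peptide at 1 nM final. The cGMP-driven luminescence change over 20 min at room temperature is the read-out.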

[9] = NS1 protein of Zika virus - qHTS assay to identify small molecule inhibitors in human HEK 293 cells (AID 1347053);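 further: plate controls were infected untreated cells for no effect and uninfected cells for full effect; nearly all actives have a fitted effect of over 55% in size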
How it was run: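 HEK 293 cells, seeded 20 h at 37 C, were pretreated with compound 1 h, then infected with ZIKV MR766 (MOI = 0.5) for 24 h. NS1 was read by TR-FRET with two anti-NS1 antibodies, normalized to uninfected and infected wells.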

[10] = target: T2, Tyrosine-protein phosphatase non-receptor type substrate 1 (Homo sapiens) + Leukocyte surface antigen CD47 (Homo sapiens) (UniProt P78324+Q08722); assay: CD47-SIRPalpha protein protein interaction - LANCE assay qHTS validation (AID 1347057; active means well fitted curve in the direction sought with a large enough effect in the signal ratio, with a control signal flat, not every such curve was filed as active; the % refers to the signal ratio; further: 0% is about no effect)
How it was run: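 First, His-tagged CD47 and Eu-labelled anti-His antibody met the compound for 30 min; next, site-specifically biotinylated SIRPalpha was added for 30 min; finally streptavidin-APC was added before reading the TR-FRET ratio.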

[11] = target: T2, Tyrosine-protein phosphatase non-receptor type substrate 1 (Homo sapiens) + Leukocyte surface antigen CD47 (Homo sapiens); assay: CD47-SIRPalpha protein protein interaction - HTRF assay qHTS validation (AID 1347058; active means well fitted curve in the direction sought with a large enough effect in the signal ratio, not every such curve was filed as active; the % refers to the signal ratio;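 further: recombinant soluble extracellular CD47 with His tag and biotinylated SIRPalpha domains; 0% is about no effect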)
How it was run: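 TR-FRET read (Ch1/Ch2 ratio) of soluble extracellular CD47 and Avi-biotinylated SIRPalpha domains in PBS pH 7.4 with 0.05% IGEPAL; 7-point compound titration. Sequential 30 min room-temperature steps; non-biotinylated SIRPalpha as control inhibitor.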

[12] = target: T2, Tyrosine-protein phosphatase non-receptor type substrate 1 (Homo sapiens) + Leukocyte surface antigen CD47 (Homo sapiens); assay: CD47-SIRPalpha protein protein interaction - Alpha assay qHTS validation (AID 1347059);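 further: bead proximity luminescence from CD47 binding SIRPalpha after compound preincubation with SIRPalpha; on the % scale 0 is the no-effect control and ±100 the full control effect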
How it was run: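 Binding is measured by AlphaScreen proximity: Ni-NTA acceptor beads capture His-CD47, streptavidin donor beads capture biotin-SIRPalpha. Each of three additions (SIRPalpha with compound, CD47, beads) incubates 30 min at room temperature protected from light.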

[13] = target: Parathyroid hormone/parathyroid hormone-related peptide receptor (Homo sapiens) (UniProt Q03431); assay: qHTS for PTHR1 Agonists: Optimization Screen against the NCGC LOPAC library (AID 1347079);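 further: GloSensor cAMP luminescence in HEK-293 GP2 cells expressing human PTHR1 with IBMX; 0% is about no effect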
How it was run: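 Compounds were tested across a qHTS titration. PTHR1-expressing GP2 cells report cAMP rises via GloSensor luminescence after 1 hr compound exposure at 37C with IBMX present.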

[14] = test system: Zika virus NS2B-NS3 protease (unlinked); assay: Optimization of GU AMC qHTS for Zika virus inhibitors: Unlinked NS2B-NS3 protease assay (AID 1347151);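 further: 0% = no-inhibitor control and -100% = no-enzyme control; nearly all actives have a fitted effect of over 80% in size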
How it was run: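 Noncovalent complex of NS2B hydrophilic domain and NS3 protease domain, 25 nM final, in 10 mM Tris-HCl pH 8.0, 0.01% Tween 20. AMC fluorescence change over 15 min at room temperature was fitted to a 4-parameter Hill equation.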

[15] = test system: Zika virus NS2B-NS3 protease; assay: Primary screen GU AMC qHTS for Zika virus inhibitors (AID 1347154);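 further: 0% = no-inhibitor control and -100% = no-enzyme control; nearly all actives have a fitted effect of over 70% in size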
How it was run: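 Fluorogenic AMC-substrate cleavage by noncovalent NS2B-NS3 protease complex (25 nM, pH 8.0 Tris buffer with Tween 20) followed for 15 minutes at room temperature (~20% conversion). Percent inhibition from ex340/em450 signal change, fitted by 4-parameter Hill equation.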

[16] = target: Lysine-specific demethylase 5B (Homo sapiens) (UniProt Q9UGL1); assay: Optimization screen for KDM5B Histone Demethylases FDH coupled qHTS against the LOPAC library (AID 1347166); further: 0% is about no effect
How it was run: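 KDM5BDeltaAP (200nM final) preincubated 10 min with compound, then 12.5uM H3K4Me3, 25uM a-ketoglutarate, ascorbate, Fe(II), NAD+ and FDH added; 50mM HEPES pH 7.5, 0.01% Tween-20. NADH fluorescence (340/450 nm) change over 30 min, room temperature.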

[17] = qHTS to identify inhibitors of the type 1 interferon - major histocompatibility complex class I in skeletal muscle: primary screen against the NCATS LOPAC collection (AID 1347405)
How it was run: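 Immortalized human C25cl48 myoblasts with HiBiT knocked into endogenous HLA-B*08:01 were stimulated with 4.0 ng/ml IFN-beta and given compounds in a 7-point, 1:4.3 titration from 46 uM final; after 24 hrs, lytic HiBiT luminescence was read.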

[18] = qHTS for inhibitors of adenylyl cyclases using a fission yeast platform: a pilot screen against the NCATS LOPAC library (AID 1347410);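 further: plate controls were DMSO vehicle for no effect and DPI positive control for full effect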
How it was run: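 S. pombe CHP2027 (AC9-GNAS-PDE4D2) carrying a PKA-repressed fbp1-GFP reporter was exposed to LOPAC compounds (final up to 57 µM) for 18 h at 30C in the dark, in EMM with histidine, lysine and uracil; GFP gain-of-signal read by laser scanning cytometry.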

[19] = Validation qHTS assay for inhibitors of Activation Induced Cytidine Deaminase (AID): UDG Counterscreen signal (AID 1347427); further: 0% is about no effect
How it was run: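 Counterscreen read of UDG activity (2 U/mL, 4/3x) in the FRET deamination format with AID (1 uM, 4/3x), DJC20/DJC23 substrates (250 nM, 4x), 4 h at room temperature. NaOH stop, fluorescence at 560 ex/665 em.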

[20] = target: Single-stranded DNA cytosine deaminase (Homo sapiens) (UniProt Q9GZX7); assay: Validation qHTS assay for inhibitors of Activation Induced Cytidine Deaminase (AID): AID signal (AID 1347429); further: on the % scale 0 is the no-effect control and ±100 the full control effect
How it was run: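 AID and UDG were combined and compounds added at final up to 114 uM, then DJC20/DJC23 FRET substrate was added for 4 hr at room temperature. NaOH was then added for 30 min before fluorescence was read at 540/590 nm.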

[21] = Primary qHTS for inhibitors of La Crosse Virus (LACV) - induced cell death in SH-SY5Y cells (AID 1508616);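 further: top concentration of the series differs between compounds; 0% = infected DMSO wells and 100% = uninfected DMSO wells; higher means more rescue of cells from virus-induced death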
How it was run: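 Luminescent ATP readout (ATPLite 1step, 5 min room temperature) measured rescue from LACV-induced death after 6 days of infection at 0.01 MOI; normalized to infected DMSO wells and uninfected DMSO wells.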

[22] = target: Calcium and integrin-binding protein 1 (Homo sapiens) (UniProt Q99828); assay: Validation qHTS for Identification of Calcium Integrin Binding protein 1 (CIB1) Competitor (AID 1508618); further: on the % scale 0 is the no-effect control and ±100 the full control effect
How it was run: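 CIB1-GST (1 uM final) in 5 mM HEPES pH 7.4, 125 mM NaCl, 5 mM CaCl2, 0.01% Tween20 was preincubated 15 min at room temperature with compound (up to 114 uM), then FITC-alphaIIb peptide (100 nM) added for 15 min; fluorescence polarization read.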

[23] = Primary qHTS for small molecule stabilizers of the endoplasmic reticulum resident proteome: Secreted ER Calcium Modulated Protein (SERCaMP) assay (AID 1508630); further: on the % scale 0 is the no-effect control and ±100 the full control effect
How it was run: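 GLuc-SERCaMP-expressing SH-SY5Y cells, pretreated 16 h with compound, are challenged with thapsigargin to empty ER calcium stores; after 4 h, coelenterazine is added directly to the medium and luminescence is imaged.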

[24] = target: Papain (Carica papaya) (UniProt P00784); assay: Primary qHTS assay for inhibitors of the protease papain (AID 1645873)
[25] = target: Catechol O-methyltransferase (Homo sapiens) (UniProt P21964); assay: Confirmatory Screen for Target Class Profiling of Small Molecule Inhibitors of Methyltransferases (AID 1745852; calls by dose curve); conditions: MTase-Glo luminescence, SAH detection, recombinant enzyme; measured here: COMT max response; stronger effect = lower value
[26] = target: Guanidinoacetate N-methyltransferase (Homo sapiens) (UniProt Q14353); assay: as above; conditions: activity change, negative = inhibition: at 57.3 µM (top of the series) unless noted
[27] = target: Nicotinamide N-methyltransferase (Homo sapiens) (UniProt P40261); assay: as above; conditions: MTase-Glo luminescence, SAH detection, recombinant enzyme; measured here: NNMT max response; stronger effect = lower value
[28] = target: Phenylethanolamine N-methyltransferase (Homo sapiens) (UniProt P11086); assay: as above; conditions: MTase-Glo luminescence, SAH detection, recombinant enzyme; measured here: PNMT max response; stronger effect = lower value
[29] = target: Metallo-beta-lactamase type 2 (Klebsiella pneumoniae) (UniProt C7C422); assay: qHTS to identify inhibitors of the New Delhi Metallo-beta-lactamase (NDM): assay validation screen against the NCATS LOPAC Collection (AID 1794843)
How it was run: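 NDM-1 at 2 nM final in 50 mM HEPES pH 7.0 with 1 uM ZnSO4 and 0.01% Tween20 was preincubated with library compounds in DMSO. Nitrocefin (50 uM stock) was then added, and absorbance at 485 nm was read at the kinetic plateau.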

[30] = target: Glutathione peroxidase 1 (Homo sapiens) (UniProt P07203); assay: Primary qHTS Assay for Inhibitors of Recombinant Selenoprotein Glutathione Peroxidase 1 (GPX1) (AID 1845191); further: nearly all actives have a fitted effect of over 65% in size
How it was run: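 10 nM GPX1 + cpd, 30 min RT; start w/ 1 mM GSH, 0.5 mM cumene hydroperoxide, 0.5 mM NADPH, 100 nM GR, 0.01% BSA; buffer 50 mM Tris-HCl pH 7.5, 2 mM EDTA, 150 mM NaCl; Fl 340/450, 0 & 15 min.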

[31] = target: Phospholipid hydroperoxide glutathione peroxidase GPX4 (Homo sapiens) (UniProt P36969); assay: Primary qHTS Assay for Inhibitors of Recombinant Selenoprotein Glutathione Peroxidase 4 (GPX4) (AID 1845192); conditions: outcome: dose series up to 50 µM unless noted; further: nearly all actives have a fitted effect of over 65% in size
How it was run: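 NADPH consumption, followed by fluorescence at 340/450 nm between 0 and 15 min, reports GPX4 activity via coupled glutathione reductase (100 nM). Enzyme 200 nM was pre-exposed to compound 30 min; 0.5 mM cumene hydroperoxide and 1 mM GSH served as substrates.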

T2 sequence (P78324 whole entry, looked up): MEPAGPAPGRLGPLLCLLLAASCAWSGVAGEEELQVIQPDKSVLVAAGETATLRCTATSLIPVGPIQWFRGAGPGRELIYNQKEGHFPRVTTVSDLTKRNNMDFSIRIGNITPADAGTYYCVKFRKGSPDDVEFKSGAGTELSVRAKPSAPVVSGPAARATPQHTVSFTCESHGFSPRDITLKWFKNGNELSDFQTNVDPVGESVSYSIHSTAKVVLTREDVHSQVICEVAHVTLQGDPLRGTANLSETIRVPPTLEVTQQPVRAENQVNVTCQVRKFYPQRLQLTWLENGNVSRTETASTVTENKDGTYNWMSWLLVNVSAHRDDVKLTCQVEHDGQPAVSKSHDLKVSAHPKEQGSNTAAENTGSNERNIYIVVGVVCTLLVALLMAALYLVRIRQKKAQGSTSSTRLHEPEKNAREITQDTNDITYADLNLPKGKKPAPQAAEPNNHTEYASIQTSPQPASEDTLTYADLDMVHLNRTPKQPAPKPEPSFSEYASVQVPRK
T2 sequence (Q08722 whole entry, looked up): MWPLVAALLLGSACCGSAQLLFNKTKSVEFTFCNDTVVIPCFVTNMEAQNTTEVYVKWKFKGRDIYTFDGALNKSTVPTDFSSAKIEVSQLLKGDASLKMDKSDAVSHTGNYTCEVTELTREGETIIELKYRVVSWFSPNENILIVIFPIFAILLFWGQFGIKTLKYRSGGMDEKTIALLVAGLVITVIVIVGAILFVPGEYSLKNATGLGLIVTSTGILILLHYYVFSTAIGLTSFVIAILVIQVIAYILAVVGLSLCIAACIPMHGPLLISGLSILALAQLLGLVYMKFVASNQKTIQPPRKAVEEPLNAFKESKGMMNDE
T1 sequence (P35557 whole entry, looked up): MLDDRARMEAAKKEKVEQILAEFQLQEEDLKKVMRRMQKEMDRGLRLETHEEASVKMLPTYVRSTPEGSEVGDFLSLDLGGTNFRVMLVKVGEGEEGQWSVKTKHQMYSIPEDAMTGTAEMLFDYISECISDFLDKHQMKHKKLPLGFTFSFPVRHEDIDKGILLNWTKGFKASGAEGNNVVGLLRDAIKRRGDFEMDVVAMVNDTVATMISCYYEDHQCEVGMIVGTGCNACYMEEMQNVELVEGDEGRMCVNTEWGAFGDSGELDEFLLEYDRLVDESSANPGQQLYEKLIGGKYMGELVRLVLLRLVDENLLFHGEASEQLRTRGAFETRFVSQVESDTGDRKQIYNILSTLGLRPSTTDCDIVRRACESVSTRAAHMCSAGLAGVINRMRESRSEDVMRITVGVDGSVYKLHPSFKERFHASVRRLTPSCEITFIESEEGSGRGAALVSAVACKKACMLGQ
T1 sequence (Q14397 whole entry, looked up): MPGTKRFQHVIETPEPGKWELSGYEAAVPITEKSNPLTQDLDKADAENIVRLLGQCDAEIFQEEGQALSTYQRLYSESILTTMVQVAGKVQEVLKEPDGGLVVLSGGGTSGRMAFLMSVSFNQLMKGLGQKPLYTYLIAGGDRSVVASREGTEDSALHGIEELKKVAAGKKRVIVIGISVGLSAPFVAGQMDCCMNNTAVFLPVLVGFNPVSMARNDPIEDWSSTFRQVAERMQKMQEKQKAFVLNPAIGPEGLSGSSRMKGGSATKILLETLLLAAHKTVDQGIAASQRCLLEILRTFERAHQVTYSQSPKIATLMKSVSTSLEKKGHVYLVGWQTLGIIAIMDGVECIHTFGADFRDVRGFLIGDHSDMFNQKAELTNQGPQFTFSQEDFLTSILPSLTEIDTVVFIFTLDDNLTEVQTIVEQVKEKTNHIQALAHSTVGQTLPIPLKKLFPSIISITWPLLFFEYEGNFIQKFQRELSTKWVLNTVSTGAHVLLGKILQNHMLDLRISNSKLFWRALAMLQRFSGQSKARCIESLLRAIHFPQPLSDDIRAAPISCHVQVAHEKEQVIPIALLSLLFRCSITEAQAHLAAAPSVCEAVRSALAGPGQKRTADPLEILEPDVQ
Sequence of Metallo-beta-lactamase type 2 (Klebsiella pneumoniae) (C7C422 whole entry, looked up): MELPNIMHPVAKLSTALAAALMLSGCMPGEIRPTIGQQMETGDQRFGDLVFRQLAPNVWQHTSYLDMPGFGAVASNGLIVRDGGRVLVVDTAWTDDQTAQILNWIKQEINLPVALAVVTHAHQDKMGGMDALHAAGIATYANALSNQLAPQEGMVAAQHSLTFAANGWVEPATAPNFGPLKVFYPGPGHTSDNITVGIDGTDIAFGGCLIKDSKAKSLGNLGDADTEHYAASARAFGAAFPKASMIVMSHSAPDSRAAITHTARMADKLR
Sequence of Atrial natriuretic peptide receptor 2 (Homo sapiens) (P20594 whole entry, looked up): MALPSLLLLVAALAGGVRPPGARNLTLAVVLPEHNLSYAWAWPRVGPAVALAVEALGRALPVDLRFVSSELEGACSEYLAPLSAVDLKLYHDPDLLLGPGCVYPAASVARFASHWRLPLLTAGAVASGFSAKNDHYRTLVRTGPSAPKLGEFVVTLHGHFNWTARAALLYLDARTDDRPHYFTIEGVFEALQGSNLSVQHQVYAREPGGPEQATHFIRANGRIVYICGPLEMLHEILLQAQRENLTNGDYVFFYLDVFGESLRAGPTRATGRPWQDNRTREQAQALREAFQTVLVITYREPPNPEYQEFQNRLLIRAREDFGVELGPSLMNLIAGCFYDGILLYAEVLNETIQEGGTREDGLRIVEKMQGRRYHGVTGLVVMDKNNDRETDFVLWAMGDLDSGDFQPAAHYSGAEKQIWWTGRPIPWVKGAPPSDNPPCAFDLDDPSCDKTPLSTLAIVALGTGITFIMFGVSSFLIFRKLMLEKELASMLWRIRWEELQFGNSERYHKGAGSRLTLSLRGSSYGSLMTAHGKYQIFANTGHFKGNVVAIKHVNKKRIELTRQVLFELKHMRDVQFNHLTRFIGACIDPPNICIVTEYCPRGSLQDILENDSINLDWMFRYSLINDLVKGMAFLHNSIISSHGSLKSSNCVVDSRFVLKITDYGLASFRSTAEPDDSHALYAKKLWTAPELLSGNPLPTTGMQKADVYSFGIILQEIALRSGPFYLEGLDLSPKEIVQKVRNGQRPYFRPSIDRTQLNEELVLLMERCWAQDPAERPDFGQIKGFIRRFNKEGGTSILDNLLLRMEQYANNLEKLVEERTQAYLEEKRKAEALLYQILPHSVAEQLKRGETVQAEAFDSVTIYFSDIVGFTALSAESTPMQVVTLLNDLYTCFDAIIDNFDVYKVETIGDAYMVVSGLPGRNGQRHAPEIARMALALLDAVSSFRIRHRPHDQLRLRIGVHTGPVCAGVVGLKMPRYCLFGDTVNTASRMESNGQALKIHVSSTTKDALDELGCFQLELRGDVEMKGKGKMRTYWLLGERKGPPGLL
Sequence of Atrial natriuretic peptide receptor 1 (Homo sapiens) (P16066 whole entry, looked up): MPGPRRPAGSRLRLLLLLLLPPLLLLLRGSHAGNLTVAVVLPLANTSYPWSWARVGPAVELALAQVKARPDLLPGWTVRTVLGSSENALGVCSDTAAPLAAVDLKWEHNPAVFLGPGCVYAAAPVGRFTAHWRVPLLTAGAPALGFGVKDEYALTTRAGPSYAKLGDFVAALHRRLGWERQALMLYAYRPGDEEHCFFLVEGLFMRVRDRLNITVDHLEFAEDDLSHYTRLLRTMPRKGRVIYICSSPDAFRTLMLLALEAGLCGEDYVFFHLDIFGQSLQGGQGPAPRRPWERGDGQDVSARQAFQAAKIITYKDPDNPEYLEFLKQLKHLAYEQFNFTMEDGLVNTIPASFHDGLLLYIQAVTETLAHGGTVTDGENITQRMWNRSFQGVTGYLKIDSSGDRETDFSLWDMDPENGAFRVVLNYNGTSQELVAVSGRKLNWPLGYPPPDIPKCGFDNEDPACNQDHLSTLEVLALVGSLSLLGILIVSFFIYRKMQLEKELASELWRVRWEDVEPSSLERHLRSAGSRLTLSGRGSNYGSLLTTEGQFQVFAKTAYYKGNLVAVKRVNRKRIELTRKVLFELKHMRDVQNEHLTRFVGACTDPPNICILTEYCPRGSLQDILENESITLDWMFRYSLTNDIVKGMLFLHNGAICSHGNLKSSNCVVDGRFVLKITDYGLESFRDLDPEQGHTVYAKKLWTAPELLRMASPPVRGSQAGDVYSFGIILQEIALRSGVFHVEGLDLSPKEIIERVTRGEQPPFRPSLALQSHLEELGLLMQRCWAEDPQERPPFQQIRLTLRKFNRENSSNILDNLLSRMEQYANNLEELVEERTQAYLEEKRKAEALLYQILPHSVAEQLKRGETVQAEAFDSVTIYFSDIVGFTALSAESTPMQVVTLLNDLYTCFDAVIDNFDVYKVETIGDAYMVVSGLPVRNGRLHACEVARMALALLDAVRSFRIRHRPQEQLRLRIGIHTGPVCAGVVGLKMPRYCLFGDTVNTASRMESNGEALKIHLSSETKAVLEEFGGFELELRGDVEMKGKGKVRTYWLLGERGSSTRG
Sequence of Calcium and integrin-binding protein 1 (Homo sapiens) (Q99828 whole entry, looked up): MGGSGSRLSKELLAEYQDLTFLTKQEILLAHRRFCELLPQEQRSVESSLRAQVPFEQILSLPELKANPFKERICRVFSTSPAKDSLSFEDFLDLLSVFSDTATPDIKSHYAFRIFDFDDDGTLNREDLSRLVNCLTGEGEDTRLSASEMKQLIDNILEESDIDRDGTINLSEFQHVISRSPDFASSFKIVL
Sequence of Phenylethanolamine N-methyltransferase (Homo sapiens) (P11086 whole entry, looked up): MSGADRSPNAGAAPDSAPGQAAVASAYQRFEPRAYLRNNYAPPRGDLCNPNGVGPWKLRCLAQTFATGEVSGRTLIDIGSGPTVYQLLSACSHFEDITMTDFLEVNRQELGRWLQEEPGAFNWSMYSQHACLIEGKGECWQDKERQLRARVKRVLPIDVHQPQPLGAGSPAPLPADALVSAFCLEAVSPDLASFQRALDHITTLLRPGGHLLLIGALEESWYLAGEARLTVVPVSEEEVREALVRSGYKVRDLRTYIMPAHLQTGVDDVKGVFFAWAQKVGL
Sequence of Phospholipid hydroperoxide glutathione peroxidase GPX4 (Homo sapiens) (P36969 whole entry, looked up): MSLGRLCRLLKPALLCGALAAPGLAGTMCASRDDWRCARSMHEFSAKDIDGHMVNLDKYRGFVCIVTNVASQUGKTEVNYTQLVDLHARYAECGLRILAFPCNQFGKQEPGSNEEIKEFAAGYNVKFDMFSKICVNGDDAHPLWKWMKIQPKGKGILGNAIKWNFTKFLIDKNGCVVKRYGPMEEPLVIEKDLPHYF

C[C@H](Cc1ccccc1)Nc1ncnc2c1ncn2[C@@H]1O[C@H](CO)[C@@H](O)[C@H]1O
-3.97%: activity change, negative = inhibition [26]
4.48%: activity [27]
-28.1%: activity [25]
inactive: outcome [1] | Potency [2] | outcome [3] | outcome [4] | max response [5] -7.31% | Potency [6] | Potency [7] | Potency [8] | outcome [9] | outcome [10] | outcome [11] | Potency [12] | outcome [13] | Potency [14] | Potency [15] | outcome [16] | Potency [17] | outcome [18] | outcome [19] | Potency [20] | outcome [21] | outcome [22] | Potency [23] | Potency [24] | Potency [29] | Potency [30] | Potency [31]
-12.3%: activity [28]
